Results from PubChem BioAssay AID1159580 (chemical genetic matrix, 2015).
Screen size: about 5,500 compounds; about 2,000 (36%) were called active. Another 18% or so got no clear call; they are omitted. No stated cut-off is given here; in the data, active means normalized growth mostly below about 0.91 (no sharp cut-off); inconclusive means no clear call, values can overlap the other calls; inactive means mostly above about 0.92. The list shows a part of the results.

Assay: chemical genetic growth profiling, strain panel (AID 1159580);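 further: tested at 20 µM; growth read once vehicle control cultures reached saturation at 30 °C; 1 = growth at the plate median or of vehicle wells; lower values mean less growth of the strain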
Conditions: S. cerevisiae deletion strains, growth OD
[1] = locus YAL013W, strain DEP1, hits give low values
[2] = locus YAL040C, strain CLN3, hits give low values
[3] = locus YCL061C, strain MRC1 (second series), hits give low values
[4] = locus YDR363W, strain ESC2, hits give low values
[5] = locus YER002W, strain NOP16, hits give low values
[6] = locus YGR078C, strain PAC10, hits give low values
[7] = locus YGR229C, strain SMI1, hits give low values
[8] = locus YMR307W, strain GAS1, hits give low values
[9] = locus YNL128W, strain TEP1, hits give low values
[10] = locus YNL175C, strain NOP13, hits give low values
[11] = locus YNL197C, strain WHI3, hits give low values
[12] = locus YNL224C, strain SQS1, hits give low values
[13] = locus YOR083W, strain WHI5 (second series), hits give low values

Measured: normalized growth

COc1ccccc1NC(=O)Nc1nc(-c2cccnc2)nc2ccccc12
inactive: [1] 1.01 | [2] 1.02 | [3] 1 | [4] 1.02 | [5] 1.04 | [6] 0.993 | [7] 1.01 | locus YMR263W, strain SAP30, hits give low values 1.01 | [8] 1.02 | [9] 0.998 | [10] 0.977 | [11] 1.01 | [12] 1.01 | [13] 1.01 | locus YPL055C, strain LGE1, hits give low values 1.01

OC1CCCCC1N1CCC(c2ccccc2)CC1 (stereo not given)
inactive: [1] 0.998 | locus YAL021C, strain ccr4, hits give low values 0.998 | locus YAL026C, strain drs2, hits give low values 0.994 | locus YAL030W, strain snc1, hits give low values 0.992 | [2] 0.998 | locus YBL061C, strain skt5, hits give low values 0.994 | locus YBR009C, strain hhf1, hits give low values 0.957 | locus YBR023C, strain chs3, hits give low values 0.999 | locus YBR171W, strain sec66, hits give low values 0.99 | locus YBR231C, strain swc5, hits give low values 0.993 | locus YBR279W, strain paf1, hits give low values 0.999 | locus YCL011C, strain gbp2, hits give low values 0.996 | locus YCL016C, strain dcc1, hits give low values 0.989 | [3] 1.01 | locus YCL061C, strain MRC1, hits give low values 0.993 | locus YCL069W, strain vba3, hits give low values 0.989 | locus YCR088W, strain abp1, hits give low values 0.983 | locus YDL005C, strain med2, hits give low values 0.992 | locus YDL040C, strain nat1, hits give low values 0.993 | locus YDR001C, strain nth1, hits give low values 0.984 | locus YDR069C, strain doa4, hits give low values 0.998 | locus YDR137W, strain rgp1, hits give low values 0.945 | locus YDR150W, strain NUM1, hits give low values 1 | locus YDR159W, strain sac3, hits give low values 0.997 | locus YDR195W, strain ref2 0.941 | locus YDR297W, strain sur2, hits give low values 0.995 | locus YDR334W, strain swr1, hits give low values 0.996 | locus YDR335W, strain msn5, hits give low values 0.997 | [4] 1.01 | locus YDR392W, strain spt3, hits give low values 0.902 | locus YEL003W, strain gim4, hits give low values 0.994 | locus YEL037C, strain rad23, hits give low values 0.99 | locus YEL061C, strain CIN8 (second series), hits give low values 0.989 | [5] 0.992 | locus YER015W, strain faa2, hits give low values 0.992 | locus YER016W, strain bim1, hits give low values 0.993 | locus YER111C, strain swi4, hits give low values 0.978 | locus YER155C, strain BEM2 (second series), hits give low values 0.96 | locus YFR010W, strain ubp6, hits give low values 0.988 | locus YGL167C, strain pmr1, hits give low values 0.986 | locus YGL173C, strain kem1, hits give low values 0.994 | locus YGL227W, strain vid30, hits give low values 0.988 | locus YGL240W, strain doc1, hits give low values 1.01 | locus YGL253W, strain hxk2, hits give low values 0.996 | [6] 1.01 | [7] 1.01 | locus YHR013C, strain ard1, hits give low values 0.941 | locus YHR027C, strain rpn1, hits give low values 0.988 | locus YHR030C, strain SLT2, hits give low values 0.979 | locus YHR079C, strain IRE1, hits give low values 0.983 | locus YHR142W, strain chs7, hits give low values 1.01 | locus YJL092W, strain hpr5, hits give low values 0.989 | locus YJL095W, strain BCK1 (second series), hits give low values 0.993 | locus YJL095W, strain BCK1, hits give low values 0.984 | locus YJL115W, strain asf1, hits give low values 0.991 | locus YJL129C, strain trk1, hits give low values 1.02 | locus YJL154C, strain vps35, hits give low values 0.987 | locus YJL164C, strain tpk1, hits give low values 1 | locus YJL166W, strain qcr8, hits give low values 1 | locus YJL187C, strain SWE1, hits give low values 0.996 | locus YJR066W, strain TOR1, hits give low values 0.934 | locus YKL160W, strain elf1, hits give low values 1.02 | locus YKR026C, strain gcn3, hits give low values 0.975 | locus YKR091W, strain srl3, hits give low values 0.983 | locus YLL001W, strain dnm1, hits give low values 0.981 | locus YLL026W, hits give low values 0.995 | locus YLL041C, strain sdh2, hits give low values 0.99 | locus YLR027C, strain aat2, hits give low values 0.992 | locus YLR113W, strain HOG1, hits give low values 0.999 | locus YLR221C, strain rsa3, hits give low values 1.01 | locus YLR258W, strain gsy2, hits give low values 0.984 | locus YLR262C, strain YPT6 (second series), hits give low values 0.945 | locus YLR320W, strain mms22, hits give low values 0.998 | locus YLR342W, strain FKS1, hits give low values 0.981 | locus YLR357W, strain rsc2, hits give low values 0.979 | locus YLR370C, strain arc18, hits give low values 0.992 | locus YLR384C, strain iki3, hits give low values 0.983 | locus YML120C, strain ndi1, hits give low values 1.02 | locus YMR058W, strain fet3, hits give low values 0.999 | locus YMR125W, strain sto1, hits give low values 0.988 | locus YMR129W, hits give low values 0.985 | locus YMR205C, strain PFK2, hits give low values 0.953 | locus YMR231W, strain pep5, hits give low values 0.988 | [8] 0.991 | locus YNL071W, strain lat1, hits give low values 0.999 | [9] 0.978 | locus YNL153C, strain GIM3, hits give low values 0.997 | [10] 0.994 | locus YNL183C, strain NPR1, hits give low values 0.937 | [11] 0.993 | locus YNL209W, strain ssb2, hits give low values 0.993 | [12] 0.997 | locus YNL248C, strain rpa49, hits give low values 1.02 | locus YNL322C, strain KRE1 (second series), hits give low values 0.992 | locus YNR049C, strain mso1, hits give low values 0.989 | locus YOR001W, strain rrp6, hits give low values 1.01 | locus YOR070C, strain gyp1, hits give low values 0.992 | locus YOR080W, strain dia2, hits give low values 0.988 | [13] 1 | locus YOR083W, strain WHI5, hits give low values 1.02 | locus YOR106W, strain vam3, hits give low values 1.02 | locus YOR231W, strain MKK1, hits give low values 0.986 | locus YOR265W, strain rbl2, hits give low values 0.993 | locus YOR270C, strain vph1, hits give low values 1 | locus YOR290C, strain snf2, hits give low values 0.911 | locus YPL051W, strain arl3, hits give low values 0.999 | locus YPL078C, strain atp4, hits give low values 1.01 | locus YPL106C, strain sse1, hits give low values 0.98 | locus YPL240C, strain hsp82, hits give low values 1 | locus YPL256C, strain CLN2, hits give low values 1
